Source: PubChem BioAssay
TDP1 cell noCPT: qHTS for Inhibitors of human tyrosyl-DNA phosphodiesterase 1 (TDP1): qHTS in cells in absence of CPT. Potency, µM (titrated, usually from 46.2 µM), inactives show at the highest dose activity change, negative = growth inhibition, usual class: inhibitors. actives 15% (n = 420,000). AID 686978, 2013. DT40 Tdp1-/- hTDP1 cells, no CPT, ATP luminescence, 48 h; also: potency is read from the fitted curve at half-maximal effect; nearly all actives have a fitted effect of over 55% in size
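Stably hTDP1-transfected Tdp1-null chicken DT40 cells were treated with library compounds minus camptothecin and grown for at least 48 hr at 37 °C, after which cellular ATP was quantified by luminescence.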
TDP1 cell CPT: DT40-hTDP1 cell growth loss with CPT. chicken DT40 Tdp1-/-;hTDP1 cells + 20 nM CPT, ATP luminescence, 48 h. Potency, µM (series often up to 46.2 µM), inactives show top-dose activity change, negative = growth inhibition, hits mostly inhibitors. actives 12% (n = 420,000); also: potency is read from the fitted curve at half-maximal effect; nearly all actives have a fitted effect of over 55% in size
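Chicken DT40 Tdp1-/- cells complemented with human TDP1, 400 cells/well, exposed to compounds plus 20 nM camptothecin for at least 48 h at 37 C; viability read as ATP content by CellTiter-Glo luminescence.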
IL1B secr inh: inhibitors of inflammasome signaling (IL-1 beta secretion); THP-1 LPS/ATP IL-1B secretion, AlphaLISA, 16 h; stronger effect = lower value; activity change, % at 57.5 µM; actives 4.7% (n = 360,000); in the data active = activity change below about -50%; inconclusive = mostly about -30% to -49%
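THP-1 cells pretreated 1 hr with compounds (up to 57.5 uM final), then stimulated with LPS (250 ng/mL final) plus ATP (1.25 mM final); secreted IL-1B measured by AlphaLISA after 16 hr, decreased signal indicating inhibition.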
HT1080NT lethal: kills 2HG-producing HT-1080-NT fibrosarcoma cells. HT-1080-NT fibrosarcoma viability, CellTiter-Glo ATP luminescence, 48 h. Potency, µM (doses to about 46.1 µM), for the others: at the highest dose activity, negative = less viability, actives largely listed as cytotoxic. actives 1.6% (n = 360,000). AID 686970;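 also: NT is the 2HG producing partner of a matched IDH1 knockdown line; potency is read from the fitted curve at half-maximal effect; 0% = DMSO-treated cells and -100% = media-only wells without cells; nearly all actives have a fitted effect of over 55% in size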
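HT-1080-NT fibrosarcoma cells (2HG-overproducing), 750 cells/well in RPMI with 5% FBS, dosed after 2 h and incubated 48 h at 37C. CellTiter-Glo luminescence normalized to DMSO and no-cell wells; concentration-response curves fitted and classed.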
HT1080 IDH1KD tx: toxicity to HT-1080 IDH1 knockdown cells (counter line) | HT-1080 IDH1 knockdown viability, ATP luminescence, 48 h | Potency, µM (series often up to 46.1 µM), inactives show top-dose activity, negative = toxicity, most hits filed as cytotoxic | actives 2% (n = 360,000);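 also: potency is read from the fitted curve at half-maximal effect; 0% = DMSO wells and -100% = cell-free medium wells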
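Using the IDH1-knockdown HT-1080 line run in the same batch and compound series as the NT line, viability after 48 h at 37 °C was determined by CellTiter-Glo luminescence and expressed as % activity.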
Active calls of the source: *; ! = repeats disagree. The list is not random: actives were taken first. Their share in the collection is about 19%. Unless noted, calls follow the shape of the dose curve; as a rule, active = well fitted curve in the direction sought with a large enough effect; inconclusive = small, poorly fitted or top-dose-only effect, or another doubt; inactive = no such curve, though single readings can be large; an effect the other way counts as inactive or inconclusive. Unless noted, % is scaled to controls: 0 for no effect and ±100 for the full control effect.

For COc1ccc(CCNC(=O)CN(c2cc(C(F)(F)F)ccc2Cl)S(C)(=O)=O)cc1 the results were TDP1 cell noCPT inconclusive and TDP1 cell CPT 5%.
CCOc1ccc(NC(=O)C(C)n2c(=O)cc(-c3ccccc3)c3c(C)nn(C)c32)cc1 (centres undefined) was read as TDP1 cell noCPT -7% and TDP1 cell CPT -5%.
For c1ccc2sc(SN3CCOCC3)nc2c1 the results were TDP1 cell noCPT inconclusive, TDP1 cell CPT -23%, IL1B secr inh 24, HT1080NT lethal -6% and HT1080 IDH1KD tx -7%.
Screening Cc1ccc(NC(=O)COc2cccnc2[N+](=O)[O-])cc1S(=O)(=O)N1CCCCC1 returned TDP1 cell noCPT 21µM*, TDP1 cell CPT 13µM*, IL1B secr inh -6, HT1080NT lethal -5% and HT1080 IDH1KD tx -11%.
For COC(=O)c1ccc(N2CC3CNC(=O)C2(C(=O)OC)N3C)cc1 (centres undefined) the results were TDP1 cell noCPT -2%, TDP1 cell CPT 15%, IL1B secr inh 17, HT1080NT lethal inconclusive and HT1080 IDH1KD tx 5%.
`CN(C)c1ccc(C=O)c(Cl)c1` gave TDP1 cell noCPT 0% and TDP1 cell CPT 4%.
Screening O=C(NCc1cccs1)c1ccc2c(c1)sc1nc(-c3ccc(F)cc3)cn12 returned TDP1 cell noCPT inconclusive and TDP1 cell CPT -20%.
Screening O=C(NC1CCC1)C1CCC(=O)N(Cc2ccccc2F)C1 (centres undefined) returned TDP1 cell noCPT -4%, TDP1 cell CPT 3%, IL1B secr inh 6, HT1080NT lethal -1% and HT1080 IDH1KD tx 4%.
CCc1cc(C(=O)c2ccccc2)c(N)s1 was read as TDP1 cell noCPT inconclusive, TDP1 cell CPT 26µM*, IL1B secr inh -9, HT1080NT lethal -3% and HT1080 IDH1KD tx -10%.
For CN(CC(=O)N(C)CC(=O)Nc1c(Cl)cccc1Cl)Cc1ccc(Br)s1 the results were TDP1 cell noCPT inconclusive, TDP1 cell CPT -28%, IL1B secr inh -21, HT1080NT lethal -4% and HT1080 IDH1KD tx 3%.
Screening CN(C)CCCN(C(=O)c1ccc(S(=O)(=O)N(C)Cc2ccccc2)cc1)c1nc2cc3c(cc2s1)OCO3 returned TDP1 cell noCPT 16µM*, TDP1 cell CPT -72%, IL1B secr inh -51*, HT1080NT lethal inconclusive and HT1080 IDH1KD tx inconclusive.
`Cc1csc(NC(=S)NC(=O)c2ccccc2)n1` gave TDP1 cell noCPT 18µM*, TDP1 cell CPT inconclusive, IL1B secr inh 19, HT1080NT lethal 7% and HT1080 IDH1KD tx -9%.
For COC(=O)c1ccccc1COc1cccn2c(N(C)Cc3cccs3)c(C)nc12 the results were TDP1 cell noCPT inconclusive, TDP1 cell CPT inconclusive, IL1B secr inh -78*, HT1080NT lethal inconclusive and HT1080 IDH1KD tx inconclusive.
`COc1ccc(N(CC(=O)NCCSc2ccccc2)S(C)(=O)=O)cc1` gave TDP1 cell noCPT -8%, TDP1 cell CPT 0%, IL1B secr inh -11, HT1080NT lethal -5% and HT1080 IDH1KD tx -7%.
For COc1ccc(S(=O)(=O)c2c(SC)nn(CC(=O)Nc3ccc(C)c(Cl)c3)c2N)cc1 the results were TDP1 cell noCPT 26µM* and TDP1 cell CPT 26µM*.
Screening CN(C)c1ncc2nc(-c3cc(F)cc(F)c3)c(=O)n(C)c2n1 returned TDP1 cell noCPT -3% and TDP1 cell CPT -18%.
Screening O=c1ccc2ccccc2c2ccccc12 returned TDP1 cell noCPT 2.6µM*, TDP1 cell CPT 2.9µM*, IL1B secr inh -115*, HT1080NT lethal 8.2µM* and HT1080 IDH1KD tx 5.8µM*.
`O=C(NC1CCCCC1)C(c1ccc(C(F)(F)F)cc1)n1c(=O)c(-c2cc3ccccc3[nH]2)nc2ccccc21` (centres undefined) gave TDP1 cell noCPT inconclusive, TDP1 cell CPT 15µM*, IL1B secr inh 70, HT1080NT lethal inconclusive and HT1080 IDH1KD tx inconclusive.
Cc1ccsc1C(=O)NCCC(c1ccccc1)c1ccccc1 was read as TDP1 cell noCPT inconclusive, TDP1 cell CPT 1%, IL1B secr inh inconclusive, HT1080NT lethal -8% and HT1080 IDH1KD tx 0%.
Screening Cc1cccc(OCC(=O)N2CCN(c3nnc(-c4ccccc4)c4ccccc34)CC2)c1 returned TDP1 cell noCPT 18µM*, TDP1 cell CPT inconclusive, IL1B secr inh -22, HT1080NT lethal -4% and HT1080 IDH1KD tx -14%.
Screening COc1ccc(/C=C2\SC(=S)N(CCC(=O)Nc3ccc(C(=O)O)cc3)C2=O)cc1OC returned TDP1 cell noCPT 15%, TDP1 cell CPT -5%, IL1B secr inh 8, HT1080NT lethal -13% and HT1080 IDH1KD tx -11%.
Screening COc1ccc(C(=O)NCC(c2ccco2)N2CCc3ccccc3C2)c(OC)c1 (centres undefined) returned TDP1 cell noCPT 8.2µM*, TDP1 cell CPT 23µM*, IL1B secr inh 55, HT1080NT lethal -11% and HT1080 IDH1KD tx -16%.
For O=C(/C=C\c1ccc2c(c1)OCO2)CC1(O)C(=O)Nc2ccccc21 (centres undefined) the results were TDP1 cell noCPT inconclusive, TDP1 cell CPT inconclusive, IL1B secr inh -101*, HT1080NT lethal inconclusive and HT1080 IDH1KD tx inconclusive.
CCNc1oc(COc2cccc(C)c2)nc1C#N was read as TDP1 cell noCPT -28%, TDP1 cell CPT inconclusive, IL1B secr inh -6, HT1080NT lethal -1% and HT1080 IDH1KD tx 13%.
CC(C)(C)OC(=O)N[C@@H](CCCCNC(=O)OCc1ccccc1)c1nnc([C@H](CCCCNC(=O)OCc2ccccc2)NC(=O)OC(C)(C)C)o1 was read as TDP1 cell noCPT inconclusive, TDP1 cell CPT inconclusive, IL1B secr inh -14, HT1080NT lethal 2% and HT1080 IDH1KD tx -4%.
`COc1cccc(NC(=O)/C=C/c2ccc([N+](=O)[O-])cc2)c1` gave TDP1 cell noCPT -26%, TDP1 cell CPT -9%, IL1B secr inh -24, HT1080NT lethal -17% and HT1080 IDH1KD tx -15%.
`COc1ccccc1CNC(=O)CC1N=C2c3ccccc3N=C(SCC(=O)Nc3ccc(F)cc3)N2C1=O` (centres undefined) gave TDP1 cell noCPT inconclusive and TDP1 cell CPT 26µM*.
Screening Cc1nn(-c2nc(-c3ccc(F)cc3)cc(C(F)(F)F)n2)c(C)c1Br returned TDP1 cell noCPT 18µM* and TDP1 cell CPT inconclusive.
`C=CCn1c(C)cc(C(=O)COC(=O)[C@@H](NC(=O)c2ccccc2Cl)C(C)C)c1C` gave TDP1 cell noCPT inconclusive, TDP1 cell CPT inconclusive, IL1B secr inh 19, HT1080NT lethal 17% and HT1080 IDH1KD tx 13%.
